Laboratory results as given in PubChem BioAssay (NCI).
About 83,000 compounds went through this panel and 20% of them were active in at least one assay; those are over-represented in the sample as a whole.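 Growth was measured after 48 h exposure to one concentration of compound in 96-well plates. Values under 10 count as active.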 A number with no mark means an inactive call. Activity calls are given as the source filed them.

How the values were obtained:
Assay in all cases: NCI-60 one-dose screen, 48 h (100 = growth as untreated, 0 = no growth, -100 = all killed)
Conditions in all cases: 10 µM unless noted
NCI-H23 lung = tested on: NCI-H23 lung
NCI-H226 lung = tested on: NCI-H226 lung
NCI-H322M lung = tested on: NCI-H322M lung
HOP-62 NSCLC = tested on: HOP-62 NSCLC
NCI-H460 lung = tested on: NCI-H460 lung
NCI-H522 lung = tested on: NCI-H522 lung
A549/ATCC NSCLC = tested on: A549/ATCC NSCLC
786-0 renal = tested on: 786-0 renal
COLO 205 colon = tested on: COLO 205 colon
DU-145 prostate = tested on: DU-145 prostate
K-562 leukemia = tested on: K-562 leukemia
MALME-3M melanoma = tested on: MALME-3M melanoma
MDA-MB-231 breast = tested on: MDA-MB-231 breast
RXF 393 renal = tested on: RXF 393 renal
SF-268 CNS = tested on: SF-268 CNS
SF-295 CNS = tested on: SF-295 CNS
SF-539 CNS = tested on: SF-539 CNS
UACC-257 melanoma = tested on: UACC-257 melanoma
M14 melanoma = tested on: M14 melanoma

SMILES	growth (NCI-H23 lung)	growth (NCI-H226 lung)	growth (NCI-H322M lung)	growth (HOP-62 NSCLC)	growth (NCI-H460 lung)	growth (NCI-H522 lung)	growth (A549/ATCC NSCLC)	growth (786-0 renal)	growth (COLO 205 colon)	growth (DU-145 prostate)	growth (K-562 leukemia)	growth (MALME-3M melanoma)	growth (MDA-MB-231 breast)	growth (RXF 393 renal)	growth (SF-268 CNS)	growth (SF-295 CNS)	growth (SF-539 CNS)	growth (UACC-257 melanoma)	growth (M14 melanoma)
Clc1ccc(C2=NN[C@H](c3cn(-c4ccccc4)nc3-c3ccccc3)C2)cc1	52%	55%	72.5%	16.1%	45.5%	76.3%	46.5%	83.7%	70.1%	55.3%	61.6%	64.3%	64.4%	42.6%	74.6%	-20.8% (active)	67%	66.3%	71.1%
CS(=O)(=O)c1ccc(C(=O)N/N=C/c2ccccc2O)cc1	54.8%	55.2%	38.4%	28.3%	14.1%	15.1%	38.8%	33%	31.2%	40.4%	40.5%	63.5%	47.4%	53%	38.4%	38%	55.3%	22.6%	32.5%
COc1cc(Cl)cc(-c2nn(C(=O)NCCN3CCOCC3)cc2-c2ccncc2)c1	84.9%	99.7%	104%	56.7%	56.1%	18.3%	60.7%	61.8%	42.3%	86.1%	28.1%	70.2%	82.1%	76.3%	80.9%	52.7%	68.4%	81.7%	62%
COc1ccc(-c2nn(C(=O)NCCN(C)C)cc2-c2ccncc2)cc1Cl	63.5%	46.4%	109%	16%	27.4%	28.2%	32.6%	34.8%	25.1%	77.6%	16.5%	53.8%	54.5%	44.6%	44.8%	24%	25.6%	64.4%	45.8%
c1cn2cc(-c3ccc4ncn(C5CCCCC5)c4c3)nc(-c3ccc4c(c3)ncn4C3CCCCC3)c2n1	-41.5% (active)	-56.4% (active)	1.23% (active)	-55.4% (active)	-48.5% (active)	-52.6% (active)	-44.9% (active)	-47.1% (active)	-64.4% (active)	-59.1% (active)	-4.74% (active)	-14.3% (active)	-68.7% (active)	-89.1% (active)	-67% (active)	-86.5% (active)	-82.1% (active)	-71.5% (active)	-50.8% (active)
COc1ccc(/C=C/c2nc3ccccc3c(=O)n2-c2ccc(C#Cc3ccc(C(C)(C)C)cc3)cc2C)c(OC)c1	94%	87.3%	101%	112%	85%	70.2%	91.2%	101%	97.9%	109%	63.9%	94.8%	89.5%	113%	96.9%	101%	97.1%	72.8%	96.8%
CCN1C(=O)N(CC)C2C1NN=c1s/c(=C\c3ccco3)c(=O)n12 (centres undefined)	37.3%	60%	42.5%	28.2%	12.9%	-9.98% (active)	25%	25%	-19.8% (active)	3.04% (active)	11.5%	55.8%	43%	-2.28% (active)	44%	8.2% (active)	-1.22% (active)	63%	5.24% (active)
COC(=O)OC1C(O[C@H]2C[C@H]3[C@@H]4CC=C5C[C@@H](O)CC[C@]5(C)[C@H]4CC[C@]3(C)[C@H]2[C@H](C)C(=O)CCC(C)C)OCC(O)C1OC1OCC(O)C(O)C1OC(=O)c1ccc(OC)cc1 (some centres undefined)	27.9%	-8.65% (active)	45.2%	-26.5% (active)	-24.2% (active)	-49.8% (active)	1.81% (active)	-25% (active)	-52.4% (active)	34.8%	-25.2% (active)	-6.07% (active)	22.7%	-71.9% (active)	-6.22% (active)	-66.4% (active)	-58.1% (active)	-55.3% (active)	-58.5% (active)
CC(=O)Oc1c(Cl)c(Cl)c(Cl)c(Cl)c1Cl	95.3%	103%	92.3%	95.9%	105%	90.2%	85.9%	100%	106%	105%	101%	91.7%	86.3%	116%	96.1%	97.7%	86.3%	94.1%	105%
CCOC(=O)C1C(=O)C=C(c2ccccc2)CC1c1sc(N(C)Cc2ccccc2)nc1Cl (centres undefined)	89.1%	85.8%	91.2%	85.6%	93.3%	73.5%	83.8%	93.2%	100%	107%	73%	120%	82.9%	91.7%	89.6%	94.4%	105%	90.3%	94.7%
Clc1ccc(-c2cnc3c(-c4ccnc(N5CCNCC5)c4)cnn3c2)cc1	-12.3% (active)	115%	23.2%	-37.8% (active)	-39.8% (active)	-53.8% (active)	16.7%	-70% (active)	-57.7% (active)	27.6%	-13.5% (active)	-37.5% (active)	-23.3% (active)	-32.6% (active)	-16.2% (active)	34.9%	-82.4% (active)	-60% (active)	-78.8% (active)
CCN1C(=O)/C(=C/N2N=C(c3ccc(Cl)cc3)CC2c2ccc(OC)cc2)SC1=S (centres undefined)	98.3%	93%	89%	96%	99.7%	70.4%	74.3%	76.4%	99.7%	108%	77.8%	108%	87.2%	91.9%	95.2%	89.6%	88%	89.3%	92.3%
COc1cc(OC)c(Cl)cc1N	105%	108%	110%	104%	103%	94.8%	105%	111%	115%	114%	95.5%	134%	94.8%	110%	104%	135%	95.4%	111%	115%
Cc1csc(N/N=C/c2ccncc2)n1	100%	95.9%	109%	99.1%	101%	72.9%	68.8%	88.4%	107%	108%	94.1%	117%	102%	99.5%	114%	108%	106%	78.1%	100%
O=[N+]([O-])c1ccc(N/N=C/c2ccccc2O)nc1	33.9%	83.3%	39.6%	32.7%	15%	9.71% (active)	31.4%	21.8%	14.6%	48.7%	21.9%	78.5%	52.3%	38.1%	40.1%	35.2%	42.9%	32%	29.5%
Fc1ccc(-c2cnc3nonc3n2)c(F)c1	88.7%	102%	98.4%	93.7%	107%	84%	109%	104%	92.5%	100%	68%	105%	78%	111%	84.8%	109%	98.6%	96.6%	97.2%
